Compound activity (PubChem)
FBPA coupling cs: coupling enzyme interference in Giardia aldolase counter-screen; coupling enzyme system counterscreen, AmpLite Red fluorescence; activity change, negative = inhibition, % at 58.2 µM, hits read low; 290,000 compounds, 0.67% hits; AID 2472; in the data active = activity change below about -30%
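Fluorescence at 525 nm excitation and 598 nm emission measured inhibition of the coupled detection system without aldolase. Compounds (at 57.5 uM final) were preincubated 10 min at room temperature with coupling enzyme reagent before a 20 min substrate/AmpLite Red step.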
Tau fibril ThT: inhibitors of human tau fibril formation, thioflavin T binding. recombinant tau K18 P301L, heparin-induced fibrillization, ThT fluorescence. Potency, µM (titrated, usually from 57.4 µM), hits mostly inhibitors. 270,000 compounds, 2.1% hits. AID 1460; also: nearly all actives have a fitted effect of over 55% in size
Target sequence (P10636 561-689 P618L limits assumed): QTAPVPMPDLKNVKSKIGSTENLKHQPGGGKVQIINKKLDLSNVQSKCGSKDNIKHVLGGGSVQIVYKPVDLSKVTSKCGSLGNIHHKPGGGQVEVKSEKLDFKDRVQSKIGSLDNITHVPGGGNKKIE
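Using a mix of unlabeled (15 uM) and Alexa 594-labeled (0.24 uM) tau K18 P301L, heparin-triggered fibrillization over 6 hr at 37 C was scored by ThT fluorescence.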
Sfp inh: Sfp phosphopantetheinyl transferase inhibition; Potency, µM, actives largely listed as inhibitors; Biochemical Sfp PPTase activity, qHTS; 310,000 compounds, 3.5% hits;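 also: the enzyme is Sfp with the accession as filed and its product quenches rhodamine fluorescence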
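After 15 min at room temperature with compound, 15 nM Sfp received 5 uM rhodamine-CoA plus 12.5 uM BHQ-2-ybbR (50 mM Hepes pH 7.6, 10 mM MgCl2). Rate came from the fluorescence difference over 30 min, ex 525/em 598 nm.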
Tau fibril FP: blocks human tau fibril formation measured by polarization; P10636; K18 P301L tau heparin fibrillization, Alexa594 FP, 6 h; Potency, µM (doses to about 57.7 µM), most hits filed as inhibitors; 280,000 compounds, 0.39% hits; AID 1468; also: nearly all actives have a fitted effect of over 55% in size
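Recombinant K18 P301L […], labeled with Alexa 594 at 0.24 uM over 15 uM unlabeled; heparin inducer 20 uM final; 37 C, 6 hr; FP endpoint.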
Tau fluor counter: counter-screen for tau fibril formation inhibitors; tau K18 P301L Alexa594 fluorescence, heparin fibrillization; Potency, µM (highest dose often 57.7 µM); 280,000 compounds, 0.93% hits; also: nearly all actives have a fitted effect of over 55% in size
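Human tau K18 P301L (15 uM unlabeled, 0.24 uM Alexa 594-labeled) in 100 mM sodium acetate pH 7 with 20 uM heparin, 6 hr at 37 C. ThT 30 uM added, 1 hr ambient; Alexa 594 FP and total fluorescence read at 555/632 nm.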
Each line names hits and unclear results; the compound was inactive in the other large screens; [ ] = another dose, or the depositor's remark. A selection: hits, their analogues and other compounds. The true share with any hit is near 5.2%. Unless noted, calls follow the shape of the dose curve; as a rule, active = well fitted curve in the direction sought with a large enough effect; inconclusive = small, poorly fitted or top-dose-only effect, or another doubt; inactive = no such curve, though single readings can be large; an effect the other way counts as inactive or inconclusive.

CCOP(=S)(OCC)Oc1cc(C)nc(N(CC)CC)n1	none (no result: Tau fibril ThT, Tau fibril FP, Tau fluor counter)
O=C1NC(=O)N(c2ccccc2)C(=O)/C1=C/c1ccc2c(c1)Cc1ccccc1-2	Tau fibril ThT inconclusive, Sfp inh 50µM, Tau fibril FP inconclusive
COc1ccccc1N1C(=O)NC(=O)/C(=C/c2ccc3c(c2)Cc2ccccc2-3)C1=O	Tau fibril ThT inconclusive, Sfp inh 50µM
COc1ccc(Cn2c(N)c(C(=O)NCc3ccco3)c3nc4ccccc4nc32)cc1OC	Tau fibril ThT 14µM, Sfp inh inconclusive, Tau fibril FP inconclusive, Tau fluor counter inconclusive
Nc1c(C(=O)NCC2CCCO2)c2nc3ccccc3nc2n1Cc1ccco1 (stereo not given)	Tau fibril ThT inconclusive, Sfp inh 4µM, Tau fibril FP inconclusive, Tau fluor counter inconclusive
CSc1ncc(/C=C2/C(=O)NC(=O)N(C)C2=O)cn1	Tau fibril ThT inconclusive, Tau fibril FP inconclusive
c1ccc(-c2cc3c(nc2-c2ccccc2)CCNC3)cc1	none
Cn1c(O)c(/C=N/Nc2ccccc2)c(=O)n(C)c1=O	Tau fibril ThT inconclusive, Sfp inh 56µM
Cc1cccc(NC(=O)Cn2cc(C(=O)C3CC3)c3ccccc32)c1C	Sfp inh inconclusive (no result: Tau fibril ThT, Tau fibril FP, Tau fluor counter)
CC(C)CCNC(=O)CNC(=O)[C@@H](C)NC(=O)[C@@H](N)Cc1ccc(O)cc1	none (no result: Tau fibril ThT, Tau fibril FP, Tau fluor counter)
Cc1[nH]cnc1CCN	none
COc1ccc(Nc2c(-c3cc(Br)ccc3O)nc3ncccn23)cc1OC	Tau fibril ThT inconclusive, Tau fluor counter 8.9µM[quencher] (no result: FBPA coupling cs, Sfp inh)
CC(C)OCCCNC(=O)c1c(N)n(Cc2cccs2)c2nc3ccccc3nc12	FBPA coupling cs -46, Tau fibril ThT inconclusive, Sfp inh inconclusive, Tau fibril FP inconclusive, Tau fluor counter inconclusive
CCCCN1C(=O)NC(=O)/C(=C/c2cnc(SC)nc2)C1=O	Tau fibril ThT inconclusive, Sfp inh 25µM
CCC(C)N1C(=O)/C(=C\c2cnc(N(C)C)nc2)C(=O)NC1=S (stereo not given)	Tau fibril ThT inconclusive, Sfp inh 50µM
CC1=C(C(=O)O)N2C(=O)[C@@H](NC(=O)CCCC(=O)O)[C@H]2SC1	Sfp inh 5µM
c1ccc(N2CCC3(CCNCC3)CC2)cc1	Sfp inh inconclusive (no result: Tau fibril ThT, Tau fibril FP, Tau fluor counter)
CC12CCC3C4CCC(=O)C(O)=C4CCC3C1CCC2OC(=O)CCC1CCCC1 (stereo not given)	none (no result: FBPA coupling cs, Tau fibril ThT, Tau fibril FP, Tau fluor counter)
c1ccc(-c2nc(N3CCOCC3)s[n+]2-c2ccccc2)cc1	Tau fibril ThT inconclusive, Sfp inh 7.9µM
COc1ccc(CC(=O)N(CCN(C)C)CC2CCCN(Cc3ccccc3F)C2)cc1 (stereo not given)	none (no result: Tau fibril ThT, Tau fibril FP, Tau fluor counter)
COc1ccc(CN2CCN(Cc3ccccc3F)CC2)cc1	Sfp inh 79µM (no result: Tau fibril ThT, Tau fibril FP, Tau fluor counter)
CSc1ccc(CN2CCN(Cc3ccccc3Cl)CC2)cc1	Sfp inh 22µM
COc1ccc(N2C(=O)CC(=O)NC2=O)cc1	Tau fibril ThT inconclusive, Sfp inh inconclusive
COc1cccc(-c2nn(Cc3ccccc3)cc2C(=O)O)c1	none (no result: Tau fibril ThT, Tau fibril FP, Tau fluor counter)
CCCCCCCCCCCCCCC[C@@H](O)[C@@H](N)COP(=O)(O)O	none
CCC(C)N1C(=O)/C(=C\c2ccc(N3CCCCCC3)cc2)C(=O)NC1=S (stereo not given)	Tau fibril ThT inconclusive, Sfp inh inconclusive
Cc1ccccc1Nc1c(-c2ccc(Br)cc2O)nc2sccn12	Tau fluor counter inconclusive (no result: FBPA coupling cs, Sfp inh)
CC1(C)[C@H](C(=O)O[C@H](C#N)c2cccc(Oc3ccccc3)c2)[C@@H]1C=C(Br)Br	none (no result: Tau fibril ThT, Tau fibril FP, Tau fluor counter)
O=C(Cc1ccccc1)N1CCN(Cc2cccnc2)CC1	Sfp inh 79µM
COc1ccc(CN2C(=O)CC(=O)NC2=O)cc1	Tau fibril ThT 25µM, Tau fibril FP inconclusive
O=C(Nc1ccc(Cl)c(C(F)(F)F)c1)C1CCCN(S(=O)(=O)c2cccc3cccnc23)C1 (stereo not given)	Tau fluor counter inconclusive (no result: FBPA coupling cs, Sfp inh)
COc1cccc([C@@]2(O)CCCCC2CN(C)C)c1 (stereo not given in full)	none (no result: Tau fibril ThT, Tau fibril FP, Tau fluor counter)
CSc1ncc(/C=C2/C(=O)NC(=O)N(C3CCCCC3)C2=O)cn1	Tau fibril ThT inconclusive, Sfp inh 40µM
CCC(C)(C)O	none (no result: Tau fibril ThT, Tau fibril FP, Tau fluor counter)
CN(C)c1ncc(/C=C2/C(=O)NC(=S)N(C3CCCCC3)C2=O)cn1	Tau fibril ThT inconclusive, Sfp inh 45µM
CCc1ccc(CN2CCN(C(=O)Cc3ccccc3)CC2)cc1	Sfp inh inconclusive
COc1cccc(CNC(=O)CSc2ccc(-c3ccco3)nn2)c1	Sfp inh 22µM
